Assay outcomes from PubChem.
Mot1-301 SUMO – blocks SUMOylation pathway, rescuing yeast Mot1-301 growth; growth rescue, % at 18.8 µM; S. cerevisiae Mot1-301 growth rescue, ATP luminescence, 38.5C; percent above DMSO median, 100 means doubled; 320,000 compounds, 1% hits; AID 2716;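 active = every valid replicate shows activation above 250% relative to neutral control wells; inactive = the rest, any valid replicate at or below 250%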
ATG4B inhibitor – blocks human ATG4B protease cleavage of LC3 substrate. Q9Y4P1. ATG4B cleavage of LC3-PLA2, NBD-HPC fluorescence, 1 h. inhibition, % at 8.33 µM. 340,000 compounds, 0.51% hits. AID 504462; in the data active = inhibition above about 40%
Target sequence (Q9Y4P1 whole entry, looked up): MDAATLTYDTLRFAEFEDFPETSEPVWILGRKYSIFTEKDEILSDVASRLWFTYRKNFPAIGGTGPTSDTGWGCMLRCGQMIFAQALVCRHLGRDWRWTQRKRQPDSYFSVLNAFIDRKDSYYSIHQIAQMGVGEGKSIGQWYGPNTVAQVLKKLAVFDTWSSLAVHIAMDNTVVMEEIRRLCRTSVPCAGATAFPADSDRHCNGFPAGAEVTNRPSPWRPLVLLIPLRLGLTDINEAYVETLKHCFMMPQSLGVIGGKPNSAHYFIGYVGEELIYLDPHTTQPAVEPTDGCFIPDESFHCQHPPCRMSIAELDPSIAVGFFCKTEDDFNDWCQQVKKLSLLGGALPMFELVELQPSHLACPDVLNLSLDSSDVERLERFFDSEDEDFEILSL
NadD block – blocks S. aureus nicotinate mononucleotide adenylyltransferase | purified NadD enzyme, colorimetric absorbance read-out | inhibition, % at 20 µM | AID 602399 | 360,000 compounds, 0.78% hits; in the data active = inhibition above about 26%
Calb FLC – affects C. albicans growth with fluconazole. C. albicans CaCi-2 (fluconazole-resistant clinical isolate) + fluconazole, Alamar Blue growth, 48 h. growth inhibition, % (concentration not given with the values). 300,000 compounds, 0.57% hits. AID 1979;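 active = growth inhibition above about 58% in most replicates, limit read from the data, passing the limit was not always enough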;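 note: all wells also contain fluconazole at 8 µg/ml as a sub-toxic cotreatment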
FAS TE block – inhibitors of human fatty acid synthase thioesterase domain; P49327; recombinant FAS-TE, OMFH fluorogenic substrate, fluorescence endpoint; inhibition, % at 15 µM; 360,000 compounds, 0.67% hits;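 active = compounds whose normalised, plate-corrected inhibition of enzyme fluorescence in the single-dose primary screen is 50% or more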
Of the large screens only hits and unclear results are named; the others gave an inactive call. Shown are actives, neighbours in structure and some others; about 3.1% of the full set was active somewhere.

CC(C)(C)NC(=O)C(c1c[nH]c2ccccc12)N(C(=O)Cn1nnc(-c2ccc(Cl)cc2)n1)c1ccccc1F (configuration not stated)	none
CCc1cc(C(=O)N=Nc2c(O)[nH]c3c(Br)cc(Br)cc23)c2ccccc2n1	NadD block 54
Cc1onc(-c2c(Cl)cccc2Cl)c1NC(=O)NNc1ccccc1	none
Cc1ccc(C(=O)NNC(=O)c2cc3ccccc3cc2O)cc1	Calb FLC 91
Cc1ccc(-c2nnn(CC(=O)NCCc3ccc4c(c3)OCO4)n2)o1	Mot1-301 SUMO 329
C#CCOCCOCCOCCNc1nc(N2CCN(C(=O)CCCCCCCCCCNC(=O)[C@@H](CCSC)n3cc(CCO)nn3)CC2)nc(N2CCN(C(=O)CCCCCCCCCCNC(=O)[C@H]([C@@H](C)CC)n3cc(CCCCCN)nn3)CC2)n1	ATG4B inhibitor 45 (no result: NadD block, Calb FLC, FAS TE block)
CCOC(=O)c1ccccc1NC(=O)C1=COCCO1	none
COc1ccc(NC(=O)CN(C)C(=O)CCCNC(=O)c2ccc(Cl)cc2)cc1	none
CC(C)n1c(=O)c2ccccc2n1Cc1cn(-c2ccccc2)nn1	none (no result: Mot1-301 SUMO, ATG4B inhibitor, Calb FLC)
COC(=O)[C@]1(CC(C)C)N[C@H](c2ccc(-c3ccc(Cl)c(Cl)c3)cc2)[C@@H]2C(=O)N(C)C(=O)[C@@H]21	FAS TE block 61
O=c1oc2ccccc2c2nccnc12	Mot1-301 SUMO 324
C#CCOCCOCCOCCNc1nc(N2CCN(C(=O)CCCCCCCCCCNC(=O)[C@@H](CCSC)n3cc(CCO)nn3)CC2)nc(N2CCN(C(=O)CCCCCCCCCCNC(=O)[C@H]([C@@H](C)CC)n3cc(CCCCN=C(N)N)nn3)CC2)n1	NadD block 68 (no result: Calb FLC)
c1csc(CNc2ncnc3sccc23)c1	Calb FLC 85
Clc1cccc(N/N=C/c2ccc(N3CCOCC3)cc2)c1	Mot1-301 SUMO 326
COc1cc(-c2nc(-c3ccc4c(c3)-c3ccccc3S4(=O)=O)c(-c3ccccc3)[nH]2)cc(OC)c1O	NadD block 35
FC(F)(F)COc1nc(OCC(F)(F)F)nc(N2CCN(c3ccccc3)CC2)n1	Calb FLC 88.5
O=C(CCn1c(=O)[nH]c2ccsc2c1=O)NCc1ccc(F)cc1	Mot1-301 SUMO 450.9
Cc1ccc(OCC(=O)Nc2ccc([N+](=O)[O-])cc2)cc1	none
CC(=O)Nc1cccc(C(=O)NC2CCCc3c2cnn3-c2cc(C)cc(C)c2)c1 (configuration not stated)	none
O=C(O)CCc1ccc(-c2ccc(F)cc2)n1CC(=O)O	none
COc1ccc(C(=O)Nc2ccc(Cl)c(S(=O)(=O)Nc3ccccc3OC)c2)cc1	none
CC1=NN(c2nc(-c3ccc(C)cc3)cs2)C(=O)C1N=Nc1cccc(O)c1 (configuration not stated)	NadD block 38
Cc1cc(C=C2C(=O)c3ccccc3C2=O)c(C)n1-c1ccc(C(=O)O)cc1	none
CN(C)c1ccc(C(=O)N/N=C/c2cc(Br)cc(Br)c2O)cc1	NadD block 32
Cc1ccc2[nH]c3c(=O)n(CC(=O)N4CCN(C)CC4)ncc3c2c1	none
O=C(COC(=O)CNC(=O)c1ccc2c(c1)OCO2)Nc1ncc(Cl)cc1Cl	none
Cc1cc2c(cc1S(=O)(=O)Nc1ccc(F)cc1)n(C)c(=O)c(=O)n2C	none
O=C(NCCc1ccccc1F)C1CC(=O)N(c2ccc3c(c2)OCCO3)C1 (configuration not stated)	none (no result: Mot1-301 SUMO, ATG4B inhibitor, Calb FLC)
Cc1cc(Sc2ncnc(N)c2[N+](=O)[O-])ncn1	Calb FLC 101
CCOc1ccc(NC(=O)NNC(=O)c2ccc3ccccc3c2O)cc1	Calb FLC 85
Cc1cccnc1NC(=O)CN1C(=O)c2ccccc2S1(=O)=O	none
Cc1ccc(-c2cc(C(F)F)n3ncc(C(=O)N4CCCc5ccccc54)c3n2)cc1	Mot1-301 SUMO 383
CCCCC(=O)NC(c1ccccc1OC)c1ccc2cccnc2c1O (configuration not stated)	Calb FLC 96
C/C(=N\NC(=O)c1cc(-c2cccs2)nc2ccccc12)c1ccccn1	Calb FLC 95
COc1ccccc1C1=Nn2c(nnc2C2CCCCC2)SC1	Mot1-301 SUMO 354 (no result: Calb FLC)
NCCCC[C@H]1NC(=O)[C@H](CCC(=O)O)NC(=O)c2cc([N+](=O)[O-])cc(I)c2OCC[C@@H](C(N)=O)NC1=O	ATG4B inhibitor 44.0 (no result: NadD block, Calb FLC, FAS TE block)
NC(=O)Nn1c(CCC(=O)O)ccc1-c1ccc(F)cc1	Mot1-301 SUMO 349.2
COc1cc2ccccc2cc1C(=O)NNC(=O)c1ccccc1O	Calb FLC 95 (no result: ATG4B inhibitor)
C#CCOCCOCCOCCNc1nc(N2CCN(C(=O)CCCCCCCCCCNC(=O)Cn3cc(C[C@@H](C)O)nn3)CC2)nc(N2CCN(C(=O)CCCCCCCCCCNC(=O)[C@H](CCCCN)n3cc(C[C@@H](C)CC)nn3)CC2)n1	NadD block 44 (no result: Calb FLC)
NNC(=S)Nc1cccc(Cl)c1	Calb FLC 92
Cc1cc(C)n(C(C[N+](=O)[O-])c2ccc(Cl)cc2)n1 (configuration not stated)	Mot1-301 SUMO 279
C(=N\Nc1nc(-c2ccccc2)cs1)/c1ccco1	none
Cc1cc(C)c(S(=O)(=O)c2ccc(Cl)cc2)c(Cl)n1	none
COc1ccc(NC(=O)NNC(=O)c2cc3ccccc3cc2O)cc1	Calb FLC 86
COC(=O)c1cc(CNC(=O)c2ccc(N3CCCC3)c([N+](=O)[O-])c2)ccc1OC	none
CC(C)C[C@@]12C(=O)N(c3cccc(F)c3)C(=O)N1[C@H](c1ccc(Cl)cc1)[C@@H]1C(=O)N(C3CCCCC3)C(=O)[C@@H]12	FAS TE block 62.2
C[C@]12C(=O)N(c3ccccc3)C(=O)N1[C@@H]1c3ccccc3OC[C@@H]1[C@H]2c1ccccc1	none
Cc1ccc(C(NC(=O)C(C)C)c2cc([N+](=O)[O-])c3cccnc3c2O)cc1 (configuration not stated)	none
Oc1cc(CNCc2ccccc2)c(O)cc1CNCc1ccccc1	NadD block 57.3 (no result: Mot1-301 SUMO, Calb FLC)
Cc1cc(/C=C2/C(=N)N3C(=NC2=O)SN=C3S(C)(=O)=O)c(C)n1-c1ccc(F)cc1	none
Cc1cc(=O)[nH]c2ccc(S(=O)(=O)Nc3ccccc3)cc12	none
CCOC(=O)NC1(NC(C)C)Oc2ccccc2O1	none
CCCN(CC(=O)Nc1ccccc1C)C(=O)COC(=O)c1cnc(C)cn1	none (no result: Mot1-301 SUMO, Calb FLC)
CCCCNC(=O)c1onc(CSc2ccc(F)c(F)c2)c1C(=O)NCCCC	none
COc1cc(SC)ccc1C(=O)OCC(=O)NC1CC1	Calb FLC 98
O=C(NC1CCCC1)C1c2ccccc2OCC(=O)N1CCCN1CCOCC1 (configuration not stated)	none (no result: Mot1-301 SUMO, ATG4B inhibitor, Calb FLC)
Cc1ccc(/C=N/NC(=O)c2c(-c3ccccc3)noc2C)c(O)c1	Calb FLC 112 (no result: ATG4B inhibitor)
